Reference: PubChem BioAssay AID2284358 (EPA ToxCast)
Inconclusive results are not listed. The source made the active and inactive calls. Rule for the calls: active = hit-call score of the fitted dose curve at least 0.9, where 1 is the maximum; inconclusive = response in the unintended direction; inactive = score below 0.9.

Molecular target: zebrafish Retinoid X Receptor beta (RXRb), rxrba (gene 30530) (UniProt Q7SYN5)
Assay: ATG_zfRXRb_EcoTox2: Attagene TRANS-FACTORIAL EcoTox-2 HepG2 Assay for zebrafish Retinoid X Receptor beta (RXRb)
Method: ATG_EcoTox2 is a cell-based, multiplexed assay created by modifying the existing Attagene TRANS-FACTORIAL system to include a panel of nuclear receptors from some or all the following species: human (Homo sapiens), african clawed frog (Xenopus laevis), rainbow trout (Oncorhynchus mykiss), japanese medaka (Oryzias latipes), and zebrafish (Danio rerio). The ECOTOX2-FACTORIAL format uses HepG2, a human liver cell line, with measurements taken at 24 hours after chemical dosing in a 24-well plate. ATG_zfRXRb_EcoTox2 is one of 29 assay components calculated in the ATG_EcoTox2 assay. It is designed to make measurements of mRNA induction, a form of inducible reporter, as detected with fluorescence intensity signals by Reverse transcription polymerase chain reaction (RT-PCR) and Capillary electrophoresis technology.The assay endpoint ATG_zfRXRb_EcoTox2 was analyzed in the positive analysis fitting direction relative to DMSO as the negative control and baseline of activity. Using a type of inducible reporter, measures of mRNA for gain-of-signal activity can be used to understand the reporter gene at the transcription factor-level as they relate to the gene RXRb. Furthermore, this assay endpoint can be referred to as a primary readout, because this assay has produced multiple assay endpoints where this one serves a reporter gene function. […]
Human liver HepG2 cells are transiently transfected with multiple reporter transcription units (MRTUs) in 6-well plates using FuGene 6 reagent (Roche; 3 ml FuGene/1 mg DNA). […] A major difference between the CIS and TRANS system is that in CIS activities of endogenous TFs are measured, whereas the TRANS assay evaluates changes in activities of exogenous, chimeric NR-Gal4 proteins. […] The fragments were purified using Qiaquick PCR columns (Qiagen), analyzed on an ABI 3130xL genetic analyzer (Applied Biosystems) with peak positions identified by using a set of X-rhodamine (ROX)-labeled MapMarker1000 molecular weight standards (BioVentures). […]

Chain of zebrafish Retinoid X Receptor beta (RXRb), rxrba (gene 30530) (Q7SYN5 whole entry, looked up): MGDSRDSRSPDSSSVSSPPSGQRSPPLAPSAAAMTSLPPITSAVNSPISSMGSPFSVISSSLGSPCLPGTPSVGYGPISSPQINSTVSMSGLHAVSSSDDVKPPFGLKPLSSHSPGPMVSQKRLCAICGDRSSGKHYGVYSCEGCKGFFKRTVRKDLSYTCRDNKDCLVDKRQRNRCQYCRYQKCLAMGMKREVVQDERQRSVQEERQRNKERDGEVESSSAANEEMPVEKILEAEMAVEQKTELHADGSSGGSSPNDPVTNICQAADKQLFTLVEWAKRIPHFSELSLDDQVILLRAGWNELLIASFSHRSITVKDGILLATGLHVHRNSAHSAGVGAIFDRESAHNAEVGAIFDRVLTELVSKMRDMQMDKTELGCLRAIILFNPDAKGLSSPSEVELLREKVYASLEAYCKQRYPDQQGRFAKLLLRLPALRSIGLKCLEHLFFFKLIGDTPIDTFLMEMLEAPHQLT

SMILES	AC50	outcome
[Cl][Sn]([c]1ccccc1)([c]1ccccc1)[c]1ccccc1	95.2 nM (active)	–
O=S(=O)(O)C(F)(F)C(F)(F)C(F)(F)C(F)(F)C(F)(F)C(F)(F)F	–	inactive
O=P(Oc1ccccc1)(Oc1ccccc1)Oc1ccccc1	–	inactive
